# Many of the other results were omitted from the sample, so hits are more common in it than they were.
# IL-1B inflam inh: qHTS for Inhibitors of Inflammasome Signaling: IL-1-beta AlphaLISA Primary Screen. activity change, % at 57.5 µM. AID 743279, 2014. 360,000 tested, 4.7% active. THP-1 LPS/ATP IL-1B secretion, AlphaLISA, 16 h; stronger effect = lower value; in the data active means activity change below about -50%; inconclusive means mostly about -30% to -49%
#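 Secreted IL-1B measured by AlphaLISA bead assay after 16 h compound exposure of THP-1 cells; compounds (final up to 57.5 uM) added 1 h before LPS (250 ng/mL) and ATP (1.25 mM) stimulation; lower signal means less secretion.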
# HT1080 IDH1KD tx: qHTS for induction of synthetic lethality in tumor cells producing 2HG: qHTS for the HT-1080-IDH1KD cell line; Potency, µM (doses to about 46.1 µM), for the others: top-dose activity, negative = toxicity, most hits filed as cytotoxic; 360,000 tested, 2% active; HT-1080 IDH1 knockdown viability, ATP luminescence, 48 h;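 further: potency means the concentration at half of the fitted maximal effect; 0% = DMSO wells and -100% = cell-free medium wells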
#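 Cytotoxicity counter-line: IDH1KD HT-1080, 48 h, CellTiter-Glo. Curves classed by r2, magnitude and activity.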
# TDP1 cell CPT: qHTS for Inhibitors of human tyrosyl-DNA phosphodiesterase 1 (TDP1): qHTS in cells in presence of CPT | chicken DT40 Tdp1-/-;hTDP1 cells + 20 nM CPT, ATP luminescence, 48 h | Potency, µM (highest dose often 46.2 µM), inactives show at the highest dose activity change, negative = growth inhibition, usual class: inhibitors | AID 686979, 2013 | 420,000 tested, 12% active; further: potency means the concentration at half of the fitted maximal effect; nearly all actives have a fitted effect of over 55% in size
#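 Cell growth measured by CellTiter-Glo luminescence after a minimum 48 h, 37 C compound exposure with 20 nM CPT in Tdp1-knockout DT40 cells stably expressing hTDP1, seeded 400/well; qHTS titration format.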
# 12-LOX inh: Primary qHTS assay for inhibitors of human arachidonate 12S-lipoxygenase (ALOX12): Round 2 | purified 12hLO, xylenol orange hydroperoxide absorbance | Potency, µM (top dose mostly 108 µM), without a hit: top-dose activity change, negative = inhibition, most hits filed as inhibitors | 580,000 tested, 1.1% active | AID 1671190, 2021; further: potency means the concentration at half of the fitted maximal effect
# Target sequence (P18054 whole entry, looked up): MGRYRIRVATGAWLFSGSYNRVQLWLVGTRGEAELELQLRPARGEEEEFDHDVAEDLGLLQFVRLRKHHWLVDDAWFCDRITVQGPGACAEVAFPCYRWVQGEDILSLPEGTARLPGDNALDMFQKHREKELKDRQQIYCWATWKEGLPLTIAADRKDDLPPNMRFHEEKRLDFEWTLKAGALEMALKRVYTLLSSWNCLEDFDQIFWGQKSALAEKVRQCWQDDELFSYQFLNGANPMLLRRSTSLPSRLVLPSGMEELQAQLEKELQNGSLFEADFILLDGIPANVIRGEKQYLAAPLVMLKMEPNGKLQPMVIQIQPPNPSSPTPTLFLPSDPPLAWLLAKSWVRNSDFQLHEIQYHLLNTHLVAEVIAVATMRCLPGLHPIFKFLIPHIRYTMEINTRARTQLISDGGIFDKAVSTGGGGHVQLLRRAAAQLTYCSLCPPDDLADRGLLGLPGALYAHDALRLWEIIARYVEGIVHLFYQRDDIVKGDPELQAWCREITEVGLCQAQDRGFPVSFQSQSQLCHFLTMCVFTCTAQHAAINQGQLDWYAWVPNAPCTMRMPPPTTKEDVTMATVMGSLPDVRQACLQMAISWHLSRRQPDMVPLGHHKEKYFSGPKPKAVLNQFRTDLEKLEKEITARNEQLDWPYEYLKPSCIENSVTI
#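 Purified human 12hLO (150 nM final) in 25 mM Hepes, 0.01% Triton X-100, pH 7.0 was preincubated 15 min at room temperature with compound. Then 40 uM arachidonic acid was added, 30 min. Hydroperoxide was read by Fe-XO absorbance ratio 573/405 nm.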
# TDP1 cell noCPT: qHTS for Inhibitors of human tyrosyl-DNA phosphodiesterase 1 (TDP1): qHTS in cells in absence of CPT. 420,000 tested, 15% active. Potency, µM (series often up to 46.2 µM), for inactives: at the highest dose activity change, negative = growth inhibition, actives largely listed as inhibitors. AID 686978, 2013. DT40 Tdp1-/- hTDP1 cells, no CPT, ATP luminescence, 48 h; further: potency means the concentration at half of the fitted maximal effect; nearly all actives have a fitted effect of over 55% in size
#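 No-CPT arm: Tdp1-/-;hTDP1 DT40 cells (400/well) plus compounds, incubated ≥48 hr at 37 °C. Readout CellTiter-Glo luminescence.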
# HT1080-NT tox: qHTS for induction of synthetic lethality in tumor cells producing 2HG: qHTS for the HT-1080-NT fibrosarcoma cell line; 360,000 tested, 1.6% active; Potency, µM (highest dose often 46.1 µM), for the others: at the top dose activity, negative = less viability, actives largely listed as cytotoxic; AID 686970, 2013; HT-1080-NT fibrosarcoma viability, CellTiter-Glo ATP luminescence, 48 h;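 further: NT is the 2HG producing partner of a matched IDH1 knockdown line; potency means the concentration at half of the fitted maximal effect; 0% = DMSO-treated cells and -100% = media-only wells without cells; nearly all actives have a fitted effect of over 55% in size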
#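 750 cells/well, RPMI + 5% FBS; 2 h settle, compound pin-transfer, 48 h at 37 degrees C. CellTiter-Glo 10 min RT, luminescence. Normalized to DMSO and media-only wells.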
# The depositor's hits bear a star; ? = inconclusive; nt = not tested or not shown; [ ] = another dose, or the depositor's remark. Unless noted, the call rests on the fitted dose curve; in most records, active means well fitted curve in the direction sought with a large enough effect; inconclusive means small, poorly fitted or top-dose-only effect, or another doubt; inactive means no such curve, though single readings can be large; an effect the other way counts as inactive or inconclusive. Unless noted, on the % scale 0 is the no-effect control and ±100 the full control effect.
SMILES,IL-1B inflam inh,HT1080 IDH1KD tx,TDP1 cell CPT,12-LOX inh,TDP1 cell noCPT,HT1080-NT tox
COc1ccc(Cc2c(-c3ccccc3)nc3c(C)cc(Br)cn23)c(C)c1,33.8,?,16.4µM*,?,?,-30.0%
Cc1ccc(S(=O)(=O)N2CCN(Cc3nnc(-c4c(-c5ccccc5)noc4C)o3)CC2)cc1,-10.0,-1.8%,14.6µM*,2.2%,14.6µM*,24.2%
O=C(OCC(=O)N1CCOCC1)c1ccccc1-c1nc2ccccc2s1,nt,nt,nt,-13.0%,nt,nt
CCOc1ccc(CC(=O)N2CCCN(c3cc(-c4ccccc4)[nH]n3)CC2)cc1OCC,nt,nt,nt,26.4%,nt,nt
Cc1ccc(-c2nc3nc(C)cc(C)n3c2Nc2ccc3c(c2)OCCO3)cc1,nt,nt,?,?,-42.1%,nt
Cc1nc(SCc2ccc(O)c([N+](=O)[O-])c2)c([N+](=O)[O-])[nH]1,-23.0,6.0%,20.6µM*,?,20.6µM*,8.7%
COc1ccc2c(c1)c(C(C(=O)O)N1C[C@H](C)C[C@H](C)C1)cn2CC(=O)O (stereo partly drawn),nt,nt,nt,-45.4%,nt,nt
CCCc1nnc(NC(=O)Cn2ccc3ccc(Cl)cc32)s1,nt,nt,nt,-9.9%,nt,nt
O=S(=O)(c1ccc2ccccc2c1)N(CC1CO1)c1ccccc1 (stereo not drawn),-8.2,-23.8%,13µM*,-3.8%,?,?
N=C(N)SCc1nc2ccccc2c(=O)n1-c1ccccc1,?,17.1%,?,-0.1%,18.4µM*,11.7%
Cc1cccnc1NC(=S)NCCc1ccccc1,-20.8,-2.5%,?,7.08µM*,20.6µM*,-11.2%
N#Cc1ccc(COC(=O)c2cc(-c3ccccc3)c(N3CCOCC3)s2)cc1,nt,nt,nt,6.7%,nt,nt
COc1ccc(-c2cc(N3CCCC(NC(=O)c4ccc5ncccc5c4)C3)n[nH]2)cc1 (stereo not drawn),nt,nt,nt,1.7%,nt,nt
Cc1cccc2c1-c1sc(C(=O)NCc3ccccc3Cl)cc1CO2,nt,nt,16.4µM*,-23.7%,25.9µM*,nt
O=C(CC1CCN(C(=O)C2CCCC2)C1)N1CCOCC1 (stereo not drawn),nt,nt,nt,32.6%,nt,nt
CC(=O)NNC(=S)Nc1cccc(Cl)c1Cl,nt,nt,nt,25.3%,nt,nt
Nc1c2c(=O)oc(-c3ccccc3)cc2nn1-c1ccccc1,-99.4*,?,25.9µM*,-9.8%,?,?
CCOC(=O)c1c(NC(=O)CSc2nc3ccccc3s2)sc(C(C)=O)c1C,10.8,-3.2%,7.31µM*,17.7%,16.4µM*,?
Cn1ncc(N2CCC(NC(=O)Cc3cccs3)CC2)cc1=O,nt,nt,nt,22.0%,nt,nt
O=C(CN1CCCCC1)Nc1ccc(S(=O)(=O)c2ccc(NC(=O)CN3CCCCC3)cc2)cc1,10.6,-0.3%,16.4µM*,1.6%,13µM*,-1.3%
COC(=O)[C@]1(C)CCC[C@@]2(C)C3CC[C@@]4(C)C[C@]3(CCC21)CC4=NO (stereo partly drawn),18.3,-6.0%,?,-12.7%,20.6µM*,-3.0%
Cc1ccc(NC(=O)C2CCCN(c3ncccn3)C2)cc1C (stereo not drawn),-6.4,-0.4%,-9.7%,-2.5%,-27.8%,0.0%
O=C(NCCN1CCCCC1)c1ccc(Cn2c(SCc3ccccc3)nc3ccncc32)cc1,nt,nt,nt,-17.7%,nt,nt
N#Cc1ccc(C(=O)Nc2ccc3c(c2)N(C2CCCC2)C(=O)c2ccccc2S3)cc1,nt,nt,23.1µM*,-9.6%,18.4µM*,nt
COc1cccc(CNC(=O)c2cccc(Br)c2)c1,3.8,11.2%,?,-27.3%,?,0.7%
SMILES,IL-1B inflam inh,HT1080 IDH1KD tx,TDP1 cell CPT,12-LOX inh,TDP1 cell noCPT,HT1080-NT tox
CCCCn1nnc(NC(=S)NC(=O)c2ccc(-c3cccc(Cl)c3Cl)o2)n1,10.3,1.5%,10.3µM*,nt,23.1µM*,-2.9%
O=C(NCc1ccccc1)c1ccc(-c2ccc(F)c(F)c2)c2ccoc12,-72.4*,-5.6%,?,?,?,?
CC(C)N1C(=O)C(CC(=O)NCC2CCN(Cc3cccc(F)c3)CC2)=C2CCCCC21 (stereo not drawn),nt,nt,nt,21.4%,nt,nt
Cn1nc(C2CC2)cc1NC(=O)C1(C)CCN1C(=O)CC(c1ccccc1)c1ccccc1 (stereo not drawn),-13.7,0.3%,23.1µM*,-16.0%,13µM*,2.4%
CCn1c(=O)c2ccccc2n(CC(=O)Nc2cnc3ccccc3c2)c1=O,nt,nt,nt,-9.9%,nt,nt
COc1cc(-c2c(NC(=O)c3ccco3)oc3c(C)cccc3c2=O)cc(OC)c1OC,8.0,-2.0%,-27.4%,10.3%,18.4µM*,-9.9%
CCCCn1c(SCc2ccccc2C)nc2ccsc2c1=O,nt,nt,?,-10.3%,?,nt
Cc1ccc(C)c(-c2csc(NC(=O)CSc3nc4ccccc4o3)n2)c1,nt,nt,nt,-13.6%,nt,nt
CN(C)c1cc[n+](CC(=O)Nc2ccc(Cl)c([N+](=O)[O-])c2)cc1,-7.4,?,?,-0.5%,?,-20.7%
CC(=O)c1ccc(Nc2ccc([N+](=O)[O-])c3nonc23)cc1,-11.9,?,?,-3.7%,23.1µM*,?
NCC12CC3CC(C1)CC(c1ccc(Br)cc1)(C3)C2,-77.3*,?,20.6µM*,-28.6%,14.6µM*,?
COc1cccc(C(C)(O)c2nc(-c3cccs3)cs2)c1 (stereo not drawn),13.8,0.0%,?,4.47µM*,?,-12.8%
CCC(O)(c1ccccc1)C(CN1CCOCC1)c1ccccc1 (stereo not drawn),-4.0,-6.9%,?,?,-21.0%,-0.1%
O=C(CSC1=NCCS1)Nc1ccnc2ccccc12,?,-21.0%,6.51µM*,15.3%,9.2µM*,?
O=C(Nc1ncccn1)C1c2ccccc2Oc2ccccc21,16.3,2.8%,1.0%,4.9%,-6.0%,5.3%
FC(F)(F)c1ccc(N2C3CCC2CN(Cc2cccc(-c4cccnc4)c2)C3)cc1,nt,nt,nt,8.3%[6.33 µM],nt,nt
Cc1ccc(CN(Cc2ccco2)C(=O)c2oc3c(C)c(C)ccc3c2C)cc1,nt,nt,?,?,23.1µM*,nt

# Source: PubChem BioAssay
